Assay results: PubChem BioAssay (Tox21)
Active and inactive are the calls of the source. The call rests on the fitted dose curve; in most records, active means well fitted curve in the direction sought with a large enough effect in the repeat runs; inconclusive means weak or mixed curves; inactive means flat fitted curve, though single readings scatter.

Assay: qHTS assay to test for compound auto fluorescence at 535 nm (green) in HepG2 cells (AID 720675)
Settings: green autofluorescence 485/535 nm, 1 h; series mostly up to 91.3 µM; fluorescence, % of fluorescein control: at the top concentration
On the % scale 0 is the no-effect control and ±100 the full control effect.

| Structure (SMILES) | fluorescence, % of fluorescein control | Potency |
| --- | --- | --- |
| CCN(CC)c1ccc(N)cc1 | 0.994% [at 95.7 µM] (inactive) |  |
| CCN=C1C=CC(=C(c2ccc(N(CC)CC)cc2)c2ccc(N(CC)CC)cc2)c2ccccc21 | -0.804% (inactive) |  |
| S=C(SSSSSSC(=S)N1CCCCC1)N1CCCCC1 | -0.0182% [at 18.6 µM] (inactive) |  |
| Cc1cc2c(C(C)C)c(O)c(O)c(C=O)c2c(O)c1-c1c(C)cc2c(C(C)C)c(O)c(O)c(C=O)c2c1O | -0.123% [at 46 µM] (inactive) |  |
| NC(=O)C(=O)N/N=C/c1ccc([N+](=O)[O-])o1 | 0.0193% [at 46 µM] (inactive) |  |
| Cc1c(-c2ccc(O)cc2)n(Cc2ccc(OCCN3CCCCCC3)cc2)c2ccc(O)cc12 | 0.195% [at 46 µM] (inactive) |  |
| O=Nc1ccc(NO)cc1 | -0.0045% [at 95.7 µM] (inactive) |  |
| CCCCCCC(C)OC(=O)COc1nc(F)c(Cl)c(N)c1Cl (stereo not drawn) | 0.117% (inactive) |  |
| c1cc2c3c(c1)ccc1cccc(c13)C2 | -0.142% [at 95.7 µM] (inactive) |  |
| CN1[C@@H]2CC[C@H]1CC(OC(=O)C(CO)c1ccccc1)C2 (stereo partly drawn) |  | inactive |
| O=C1C=CC(=O)N1c1ccccc1 | -0.104% (inactive) |  |
| NCCCCCCNCCCCCCN | -0.0553% (inactive) |  |
| CC1=C(/C=C/C(C)=C/C=C/C(C)=C\C=O)C(C)(C)CCC1 | 0.266% (inactive) |  |
| Cc1cccc(C)c1NC(=O)CN1CCN(CCCC(c2ccc(F)cc2)c2ccc(F)cc2)CC1 | 0.0022% [at 18.6 µM] (inactive) |  |
| C=CC(=O)OCCOCC(CC)(COCCOC(=O)C=C)COCCOC(=O)C=C | 0.06% [at 95.7 µM] (inactive) |  |
| CC(=O)Nc1ccc(O)cc1 |  | inactive |
| C[C@]12CC[C@H]3C(=CCc4cc(O)ccc43)[C@@H]1CCC2=O | 0.187% (inactive) |  |
| COc1cc(C(=O)NS(=O)(=O)c2ccccc2C)ccc1Cc1cn(C)c2ccc(NC(=O)OC3CCCC3)cc12 | -0.019% [at 46 µM] (inactive) |  |
| Cc1c(C)n(Cc2ccccc2)c2ccc(C(=O)OCCN(C)C)cc12 | 0.0952% [at 46 µM] (inactive) |  |

| Structure (SMILES) | fluorescence, % of fluorescein control | Potency |
| --- | --- | --- |
| CN(C)c1ccc(N=Nc2ccccc2C(=O)O)cc1 | 0.0208% (inactive) |  |
| Cc1cc(Nc2ccc(O)cc2)ccc1N | -0.0723% (inactive) |  |
| CC(NCCC(c1ccccc1)c1ccccc1)c1ccccc1 (stereo not drawn) | -0.0279% [at 46 µM] (inactive) |  |
| SCCCCCCCCS | -0.06% (inactive) |  |
| CC(C)(C)c1cc(/C=C2\SC(=N)NC2=O)cc(C(C)(C)C)c1O | 2.02% (inactive) |  |
| Oc1ccc(-c2ccc(O)cc2)cc1 | 0.013% (inactive) |  |
| CC(CN(C)C)CN1c2ccccc2CCc2ccccc21 (stereo not drawn) | -0.198% [at 18.6 µM] (inactive) |  |
| CN(C)CCCN1c2ccccc2CCc2ccccc21 |  | inactive |
| CN1[C@@H]2CC[C@@H]1CC(OC(=O)C(CO)c1ccccc1)C2 (stereo partly drawn) | -0.0042% [at 46 µM] (inactive) |  |
| CC(=O)OC(OC(C)=O)c1ccc([N+](=O)[O-])o1 | 0.374% [at 95.7 µM] (inactive) |  |
| CCN(CC)CCCN(c1ccccc1)C1Cc2ccccc2C1 | 0.0003% [at 46 µM] (inactive) |  |
| CNCC[C@H](Oc1cccc2ccccc12)c1cccs1 | -0.0089% [at 46 µM] (inactive) |  |
| CSc1ccc2c(c1)N(CCC1CCCCN1C)c1ccccc1S2 (stereo not drawn) |  | inactive |
| Clc1ccc(C(Cn2ccnc2)OCc2ccsc2Cl)c(Cl)c1 (stereo not drawn) | 0.0815% [at 46 µM] (inactive) |  |
| C=C(c1ccc(C(=O)O)cc1)c1cc2c(cc1C)C(C)(C)CCC2(C)C |  | inactive |
| CCCCOc1ccc(C(=O)CCN2CCCCC2)cc1 | 0.0117% [at 18.6 µM] (inactive) |  |
| CN1CCN(C2Cc3ccccc3Sc3ccc(Cl)cc32)CC1 (stereo not drawn) | 0.171% [at 46 µM] (inactive) |  |
| CCO[Si](CCCSSSSCCC[Si](OCC)(OCC)OCC)(OCC)OCC | 0.0984% (inactive) |  |

Assay: qHTS assay to test for compound auto fluorescence at 460 nm (blue) in HEK293 cells (AID 720678)
Settings: blue autofluorescence 405/460 nm; series mostly up to 91.3 µM; fluorescence, % of triamterene: at the top concentration
How it was run: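 Blue-channel (Ex/Em 405/460 nm) intensity measured in HEK293 cultures after overnight compound exposure at 37C; signal expressed relative to triamterene. Cells plated 2,000 per well in 10% dialyzed FBS medium and allowed 4-5 hr to attach.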

| Structure (SMILES) | fluorescence, % of triamterene | Potency |
| --- | --- | --- |
| CCN(CC)c1ccc(N)cc1 | -0.238% [at 95.7 µM] (inactive) |  |
| CCN=C1C=CC(=C(c2ccc(N(CC)CC)cc2)c2ccc(N(CC)CC)cc2)c2ccccc21 | -0.0651% (inactive) |  |
| S=C(SSSSSSC(=S)N1CCCCC1)N1CCCCC1 | 0.0298% [at 18.6 µM] (inactive) |  |
| Cc1cc2c(C(C)C)c(O)c(O)c(C=O)c2c(O)c1-c1c(C)cc2c(C(C)C)c(O)c(O)c(C=O)c2c1O | 0.436% [at 46 µM] (inactive) |  |
| NC(=O)C(=O)N/N=C/c1ccc([N+](=O)[O-])o1 | 0.265% [at 46 µM] (inactive) |  |
| Cc1c(-c2ccc(O)cc2)n(Cc2ccc(OCCN3CCCCCC3)cc2)c2ccc(O)cc12 | 0.185% [at 46 µM] (inactive) |  |
| O=Nc1ccc(NO)cc1 | -0.151% [at 95.7 µM] (inactive) |  |
| CCCCCCC(C)OC(=O)COc1nc(F)c(Cl)c(N)c1Cl (stereo not drawn) | 0.144% (inactive) |  |
| c1cc2c3c(c1)ccc1cccc(c13)C2 | 0.0106% [at 95.7 µM] (inactive) |  |
| CN1[C@@H]2CC[C@H]1CC(OC(=O)C(CO)c1ccccc1)C2 (stereo partly drawn) |  | inactive |
| O=C1C=CC(=O)N1c1ccccc1 | -0.222% (inactive) |  |
| NCCCCCCNCCCCCCN | 0.095% (inactive) |  |
| CC1=C(/C=C/C(C)=C/C=C/C(C)=C\C=O)C(C)(C)CCC1 | 1.06% (inactive) |  |
| C=CC(=O)OCCOCC(CC)(COCCOC(=O)C=C)COCCOC(=O)C=C | 0.0276% [at 95.7 µM] (inactive) |  |
| COc1cc(C(=O)NS(=O)(=O)c2ccccc2C)ccc1Cc1cn(C)c2ccc(NC(=O)OC3CCCC3)cc12 | -0.117% [at 46 µM] (inactive) |  |
| Cc1c(C)n(Cc2ccccc2)c2ccc(C(=O)OCCN(C)C)cc12 | -0.212% [at 46 µM] (inactive) |  |

| Structure (SMILES) | fluorescence, % of triamterene | Potency |
| --- | --- | --- |
| CN(C)c1ccc(N=Nc2ccccc2C(=O)O)cc1 | -0.151% (inactive) |  |
| Cc1cc(Nc2ccc(O)cc2)ccc1N | -0.085% (inactive) |  |
| CC(NCCC(c1ccccc1)c1ccccc1)c1ccccc1 (stereo not drawn) | 0.186% [at 46 µM] (inactive) |  |
| SCCCCCCCCS | -0.0302% (inactive) |  |
| CC(C)(C)c1cc(/C=C2\SC(=N)NC2=O)cc(C(C)(C)C)c1O | 0.477% (inactive) |  |
| Oc1ccc(-c2ccc(O)cc2)cc1 | 0.0391% (inactive) |  |
| CC(CN(C)C)CN1c2ccccc2CCc2ccccc21 (stereo not drawn) | -0.0464% [at 18.6 µM] (inactive) |  |
| CN(C)CCCN1c2ccccc2CCc2ccccc21 |  | inactive |
| CN1[C@@H]2CC[C@@H]1CC(OC(=O)C(CO)c1ccccc1)C2 (stereo partly drawn) | 0.0534% [at 46 µM] (inactive) |  |
| CC(=O)OC(OC(C)=O)c1ccc([N+](=O)[O-])o1 | 1.09% [at 95.7 µM] (inactive) |  |
| CNCC[C@H](Oc1cccc2ccccc12)c1cccs1 | 0.0791% [at 46 µM] (inactive) |  |
| Clc1ccc(C(Cn2ccnc2)OCc2ccsc2Cl)c(Cl)c1 (stereo not drawn) | 0.0867% [at 46 µM] (inactive) |  |
| C=C(c1ccc(C(=O)O)cc1)c1cc2c(cc1C)C(C)(C)CCC2(C)C |  | inactive |
| CN1CCN(C2Cc3ccccc3Sc3ccc(Cl)cc32)CC1 (stereo not drawn) | 0.17% [at 46 µM] (inactive) |  |
| CCO[Si](CCCSSSSCCC[Si](OCC)(OCC)OCC)(OCC)OCC | -0.082% (inactive) |  |
